Experimental findings from PubChem BioAssay AID1671190 (National Center for Advancing Translational Sciences (NCATS), 2021) are described below.

Where “and” joins values, the source holds several entries; their conditions need not be identical. Equal values may be shown once. Screen size: about 580,000 compounds; about 6,100 (1.1%) were called active. A call without a number means that no potency is given here. Inconclusive results (about 15%) are left out. This is one part of a sample in which actives are shown more often than they occur. Calls come from the whole dose curve; as a rule, active = well fitted inhibition curve with a large enough effect; inconclusive = small, poorly fitted or top-dose-only effect, or another doubt; inactive = no such curve, though single readings can be large or run the other way.
Potency is the fitted concentration of half-maximal effect.

Polyunsaturated fatty acid lipoxygenase ALOX12 (Homo sapiens), sequence (P18054 whole entry, looked up): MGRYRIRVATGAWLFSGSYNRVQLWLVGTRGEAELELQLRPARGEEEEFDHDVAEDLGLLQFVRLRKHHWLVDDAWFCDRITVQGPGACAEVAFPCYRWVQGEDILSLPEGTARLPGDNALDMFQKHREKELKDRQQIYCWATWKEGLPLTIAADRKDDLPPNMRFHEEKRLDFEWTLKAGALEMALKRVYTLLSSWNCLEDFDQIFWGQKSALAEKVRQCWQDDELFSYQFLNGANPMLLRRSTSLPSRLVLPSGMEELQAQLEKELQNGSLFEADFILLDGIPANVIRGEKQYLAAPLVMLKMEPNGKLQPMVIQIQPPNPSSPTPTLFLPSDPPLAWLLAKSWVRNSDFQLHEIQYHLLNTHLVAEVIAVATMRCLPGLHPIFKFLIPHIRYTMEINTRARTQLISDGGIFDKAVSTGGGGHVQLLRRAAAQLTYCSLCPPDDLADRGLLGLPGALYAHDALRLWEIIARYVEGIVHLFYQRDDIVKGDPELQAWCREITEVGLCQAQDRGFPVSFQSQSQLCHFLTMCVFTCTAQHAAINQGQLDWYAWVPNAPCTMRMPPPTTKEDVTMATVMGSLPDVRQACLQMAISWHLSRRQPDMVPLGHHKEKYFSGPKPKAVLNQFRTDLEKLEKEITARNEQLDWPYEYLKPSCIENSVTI

For the assay, the target named is Polyunsaturated fatty acid lipoxygenase ALOX12 (Homo sapiens) (UniProt P18054). As to the kind of experiment: Primary qHTS assay for inhibitors of human arachidonate 12S-lipoxygenase (ALOX12): Round 2. Particulars: purified 12hLO, xylenol orange hydroperoxide absorbance; series mostly up to 108 µM. The procedure, abridged:
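Hydroperoxide product was detected by ferrous iron/xylenol orange as the 573 to 405 nm absorbance ratio. Arachidonic acid at 40 uM (final) was turned over for 30 min at room temperature by 150 nM human 12hLO, pH 7.0 Hepes buffer, after 15 min compound preincubation.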
A general note: Quantitative high-throughput screening tests each substance at several concentrations.
Regarding `CCOC(=O)c1nc2ccccc2nc1NCc1ccc(C)cc1`, the Potency entry was “inactive”.

In the case of `Cc1cc2nc(-c3ccc(NC(=O)c4cc5ccccc5o4)cc3)oc2cc1C`, the Potency result was “inactive”.

As to `Cc1ccc(C(=O)c2ccc(N3CCN(C)CC3)c([N+](=O)[O-])c2)cc1`, the Potency entry was “inactive”.

For `Cc1[nH]c2ccccc2c1C(=O)C(=O)NC(C)CCc1ccccc1` (configuration not stated), the Potency result is “inactive”.

With `CCOc1ccc(-n2c(N)c(C(=O)NCC3CCCO3)sc2=S)cc1` (configuration not stated), the Potency result was “inactive”.

As to `CCOC(=O)c1c(C)c(CCC(=O)NCCN2CCOCC2)c(C)n1C`, the Potency entry is “inactive”.

As for `O=C(Nc1ccccc1Br)c1nc2ccccc2nc1N1CCOCC1`, the Potency entry was “inactive”.

Regarding `O=C(NCC1CCCCO1)C1(Oc2ccc(Cl)cc2)CCNCC1` (configuration not stated), the Potency entry was “inactive”.

For the molecule `CCN(CC)C(=O)C1=C(C)N=C2SC=C(CC(=O)NCc3ccco3)N2C1c1ccccc1F` (configuration not stated), the Potency entry was “inactive”.

For `CCc1ccc(-c2nc(-c3nc(-c4cccs4)cs3)sc2C)cc1`, the Potency result is “inactive”.

For the molecule `CCOc1ccc(N2CC(NC(=O)CC(C)(C)C)CC2=O)cc1` (configuration not stated), the Potency result is “inactive”.

Take `CCN1CCC(O)(/C=C/c2ccc(C)cc2)C(C(=O)/C=C/c2ccc(C)cc2)C1` (configuration not stated): the Potency was 50.1 µM (active).

As to `CN1CCN(c2ccc3nnc(C4CCC4)n3n2)CC1`, the Potency result is “inactive”.

`CC[C@@H]1Cc2cc(O)ccc2C2=C1c1ccc(O)cc1C[C@H]2CC`: the Potency is 50.1 µM (active).

With `N#Cc1ccccc1S(=O)(=O)N1CCN(Cc2c(O)ccc3ccccc23)CC1`, the Potency is 11.2 µM (active).

As to `Cc1cc2c(cn1)C(=O)c1ccccc1-2`, the Potency entry is “inactive”.

As to `CC(=O)c1sc(Nc2ccc(C)c(C)c2)nc1C`, the Potency entry is “inactive”.

Turning to `O=C(Cc1ccc(Cl)cc1)NCc1nnc2ccc(-c3ccc(F)cc3)nn12`, the Potency entry is “inactive”.

For the molecule `c1ccc(C(=NNc2nc3ccccc3s2)c2ccccn2)cc1`, the Potency is 44.7 µM (active).

Regarding `O=C(Nc1nc(-c2ccco2)c(-c2ccco2)s1)c1ccco1`, the Potency is 31.6 µM (active).

In the case of `O=C1Cc2c(-c3ccc(Oc4ccccc4)cc3)n[nH]c2CN1CCc1ccncc1`, the Potency result is “inactive”.

Consider `COc1ccc(-c2c(C)c3ccc(OS(C)(=O)=O)cc3oc2=O)cc1`, for which the Potency entry is “inactive”.

In the case of `O=C(N[C@H](Cc1ccccc1)C(=O)N1CCCN(Cc2cccs2)CC1)[C@H]1O[C@@H](n2ccc(=O)[nH]c2=O)[C@H](O)[C@@H]1O`, the Potency result is “inactive”.

Regarding `CC1(C2CC2)NC(=O)N(CC(=O)Nc2cccc3cccnc23)C1=O` (configuration not stated), the Potency result was “inactive”.

With `CC(C)(C)C1C/C(=C/c2ccco2)C(=O)/C(=C/c2ccco2)C1` (configuration not stated), the Potency was 39.8 µM (active).

For the molecule `CCN(Cc1nc2ccccc2c(=O)[nH]1)C(=O)Cc1csc(-c2ccc(C)cc2C)n1`, the Potency result was “inactive”.

For the molecule `CCOc1ccccc1NC(=O)C1CCN(S(=O)(=O)c2c(C)nn(C)c2C)CC1`, the Potency result is “inactive”.

For the molecule `CCCOC(=O)c1cc(NC(=O)c2cc(Cl)c(OC)c(Cl)c2)ccc1N1CCOCC1`, the Potency was 5.62 µM (active).

With `COC(=O)c1ccc2nc(-c3ccc(Cl)cc3)c(Cc3cccc(F)c3)n2c1`, the Potency is 44.7 µM (active).

As for `O=C(/C=C/c1ccco1)NC1CCC(c2ccccc2)CC1` (configuration not stated), the Potency was 7.94 µM (active).

As for `CC(C)c1noc(C(C)Sc2nc(C3CC3)nc3ccccc23)n1` (configuration not stated), the Potency result was “inactive”.

As for `N#Cc1cccc(NC(=S)NCCc2ccccc2)c1`, the Potency result was “inactive”.

As for `CCOc1cc2[nH]c(=O)n(Cc3ccc(C(=O)NCCN(CC)CC)cc3)c(=O)c2cc1OCC`, the Potency result is “inactive”.

Regarding `O=C(Nc1ccc2c(c1)OCO2)c1cc(=O)c(OCc2ccccc2F)co1`, the Potency result was “inactive”.

As for `CCC1(C)Cc2c(sc3[nH]c(=S)n(Cc4ccccc4)c(=O)c23)CO1` (configuration not stated), the Potency was 28.2 µM (active).

As for `Cc1ccc(NC(=O)CN(C)C(=O)c2nn(-c3ccccc3)c3c2CCC3)cc1`, the Potency result was “inactive”.

Turning to `CC(C)NC(=O)N1Cc2[nH]cnc2C[C@H]1c1nc(-c2ccc(Cl)cc2)no1`, the Potency was 14.1 µM (active).

With `CCOC(=O)Cn1c(=O)n(C2CCCCC2)c2nc(-c3cccc(OC)c3)nc(C(N)=O)c21`, the Potency result was “inactive”.

On to `Cn1c(=O)c2c(ncn2CCC(=O)NCc2ccc(F)cc2)n(C)c1=O`, for which the Potency result is “inactive”.

In the case of `COC(=O)c1sc2ncccc2c1-n1c(C)ccc1C`, the Potency entry was “inactive”.

Turning to `CN(C)c1ccc(C(=O)NCc2nnc3cc(-c4nc(C5CC5)no4)ccn23)cc1`, the Potency entry was “inactive”.

For the molecule `O=C(CCc1ccccc1)Nc1ccc(Cl)c(C(F)(F)F)c1`, the Potency result was “inactive”.

Regarding `O=C(Cc1csc(-c2ccccc2Cl)n1)Nc1nccs1`, the Potency entry is “inactive”.

Turning to `O=C(CN(Cc1ccc(Br)cc1)S(=O)(=O)c1ccccc1)NCc1ccncc1`, the Potency entry was “inactive”.

Turning to `CC(=O)c1sc(N2C(=O)c3oc4ccccc4c(=O)c3C2c2ccc(C)cc2)nc1C` (configuration not stated), the Potency entry is “inactive”.

On to `CCc1ccc(N2CC(O)=C(c3nc4ccccc4c(=O)[nH]3)C2=N)cc1`, for which the Potency entry is “inactive”.

For `O=C(O)c1ccc2nc[nH]c2c1`, the Potency entry is “inactive”.

Turning to `O=C(O)c1cccc(-c2ccccn2)c1`, the activity change, negative = inhibition was 6.18% [at 12.5 µM] (inactive) and -0.515% [at 12.5 µM] (inactive).

With `Cc1cc2nc(-c3ccco3)c(Cc3cccc(F)c3)n2c(C)c1Br`, the Potency is 11.2 µM (active).

For the molecule `Cc1ccc(NC(=O)CN2c3ccccc3CC2C)c(Cl)c1` (configuration not stated), the Potency entry was “inactive”.

On to `Cc1ccc(C(NC(=O)C2CCN(CCOc3ccc(Cl)cc3Cl)CC2)c2ccccn2)cc1` (configuration not stated), for which the Potency is 56.2 µM (active).

Consider `O=C(NCCCNC(=O)c1nc2ccccc2c(=O)[nH]1)c1cccnc1`, for which the Potency result is “inactive”.

For `Cc1cc2ccccc2n1CC(=O)NCc1ccc(C(N)=O)cc1`, the Potency result is “inactive”.

Turning to `Cc1ccc(NC(=O)c2cccc(CS(C)=O)c2)c(C)c1` (configuration not stated), the Potency result is “inactive”.

Take `COc1cccc(C2/C(=C(/O)c3ccc(F)cc3)C(=O)C(=O)N2CCN(C)C)c1` (configuration not stated): the Potency entry is “inactive”.

Take `CCc1c(C(=O)O)csc1C`: the Potency entry was “inactive”.

For `O=C(NCCn1c(-c2ccccc2)nc2ccccc21)NCc1ccccc1`, the Potency entry is “inactive”.

As to `Cc1ccc(C)c(OCc2ccc(-c3nc(C#N)c(NC(C)C)o3)o2)c1`, the Potency entry is “inactive”.

Turning to `Cc1ccc(C(CNC(=O)c2cc3ccccc3oc2=O)N(C)C)o1` (configuration not stated), the Potency result was “inactive”.

With `CCCCCCc1ccc(/C(C)=C\C(=O)O)cc1`, the Potency result was “inactive”.

As to `CC(=O)SC(CC(=O)c1ccccc1)c1ccccc1` (configuration not stated), the Potency result is “inactive”.

Regarding `CC(C)Cn1cnc2c1c(=O)n(CC(=O)OCc1ccc(F)cc1)c(=O)n2Cc1ccccc1`, the Potency result was “inactive”.

Consider `COc1ccc(C(=O)NCC[N+](C)(C)C)cc1`, for which the Potency was 39.8 µM (active).

As for `C=CCOc1cccc(C2NC(=O)c3ccccc3O2)c1` (configuration not stated), the Potency result is “inactive”.

Take `Cc1ccc(C)c(NC(=S)NNC=O)c1`: the Potency entry is “inactive”.

Regarding `CCC(C(=O)Nc1c(C)cccc1C)n1c(-c2cc(C)cs2)nc2ccccc21` (configuration not stated), the Potency result is “inactive”.

On to `COc1ccc(CC(=O)N[C@@H](CCSC)c2nc3ccccc3[nH]2)cc1`, for which the Potency result was “inactive”.

With `Cc1cccc(C)c1Nc1nc(-c2ccccc2)cs1`, the Potency entry is “inactive”.

For `COc1ccc(C(=O)N2CCC([C@@H]3CNC[C@H]3CO)CC2)cc1OC`, the Potency entry was “inactive”.

On to `Cc1cc(C)cc(C(=O)NC2C(=O)N3C(C(=O)O)=C(CSc4nnc(C)s4)CSC23)c1` (configuration not stated), for which the Potency is 39.8 µM (active).

On to `Cc1ccc2nc(COc3cccc(NC(=O)c4cccc(Cl)c4)c3)cc(=O)n2c1`, for which the Potency result was “inactive”.

As to `Cc1ccc(-n2c(=O)c3cccnc3n2CC(=O)Nc2ccc(F)cc2F)cc1C`, the Potency result was “inactive”.

For the molecule `O=C(CSc1nnc(Cc2ccccc2)n1-n1cccc1)Nc1ccccc1`, the Potency result was “inactive”.

Regarding `CCOc1ccc2[nH]c(=O)c(CN(CCCO)C(C)=O)cc2c1`, the Potency result is “inactive”.

With `CN(Cc1ccccc1)C(=O)C[C@@H]1CCNC[C@@H]1Cc1cc(-c2ccc(C(C)(C)C)cc2)on1`, the Potency was 25.1 µM (active).

On to `Cc1ccc(-c2c3c(=O)n(C)c(=O)n(C)c3c3n2C(C)(C)COC3c2ccc(C)cc2O)cc1` (configuration not stated), for which the Potency is 6.31 µM (active).

For `Cc1ccc(C(=O)Nc2ccc3c(N4CCCCC4)ncnc3c2)s1`, the Potency result was “inactive”.

As for `O=C(NCCc1ccccc1)Oc1ccc(Cl)cc1`, the Potency entry is “inactive”.

Regarding `CC1CC(C)(C)NC(=S)N1CCC(=O)N1CCN(Cc2ccccc2)CC1` (configuration not stated), the Potency result is “inactive”.

As for `Cc1ccc2cccc(NC(=O)c3ccccc3C)c2n1`, the Potency result was “inactive”.

For `CC(C)(CNC(=O)c1ccccc1)CNC(=O)c1ccccc1`, the Potency entry was “inactive”.

As for `CCOc1ccc(C(C)NC(=O)Cn2c(=O)c3c(ncn3C)n(C)c2=O)cc1` (configuration not stated), the Potency result was “inactive”.

As for `Cc1nc2sc(C(=O)OCC(=O)Nc3cccc(C(F)(F)F)c3)c(C)c2c(=O)[nH]1`, the Potency entry is “inactive”.

Take `COc1ccc(Nc2ccccc2)cc1`: the Potency was 35.5 µM (active).

As for `CN(C)C(=O)c1ccc(OCc2coc(-c3ccccc3)n2)cc1`, the Potency entry was “inactive”.

In the case of `COc1ccc2c(c1)CCc1c-2n[nH]c1C(=O)N1CCC(c2noc(COc3ccc(C)cc3)n2)CC1`, the Potency entry was “inactive”.

Turning to `CCc1cccc(NC(=O)Nc2cn(CC(C)C)c(=O)c3ccccc23)c1`, the Potency entry is “inactive”.

As to `O=C(Nc1ccccc1F)c1ccc2c(c1)n(Cc1ccccc1)c(=O)c1ccnn12`, the Potency entry is “inactive”.

For the molecule `Cc1ccc(C(=O)c2ccccc2C(=O)OCc2ccccc2Cl)cc1`, the Potency entry was “inactive”.

For `CN(C)CCNC(=O)CC1CCN(C(=O)c2nnc(C(=O)Nc3cccc(Cl)c3)s2)CC1`, the Potency result is “inactive”.

On to `CN1CCC(CNC(=O)CCc2c[nH]c3ccccc23)CC1`, for which the Potency result was “inactive”.

Turning to `COC(=O)C1=C(C)N(Cc2ccccc2C(F)(F)F)C(=NCC2CC2)NC1c1cccc(Cl)c1` (configuration not stated), the Potency entry was “inactive”.

`COCCNC(=O)COc1ccc2c(C)c(Cc3ccccc3)c(=O)oc2c1C`: the Potency entry was “inactive”.

As for `COc1ccccc1CNC(=O)c1cc(-c2cc(Cl)ccc2C)n[nH]1`, the Potency result is “inactive”.

Turning to `CC(C)C(=O)N(Cc1ccc2cc[nH]c2c1)C1CC1`, the Potency entry is “inactive”.

In the case of `Cc1cc(C)cc(NC(=O)COc2ncnc3ccccc23)c1`, the Potency entry was “inactive”.

`O=C(c1ccc2c(c1)OCO2)N1CCC2(C1)C(=O)Nc1ccccc12` (configuration not stated): the activity change, negative = inhibition was 5.73% [at 6.33 µM] (inactive).
